Giardia FBPA inh – Giardia lamblia aldolase inhibition. A8B2U2. purified Giardia FBPA. Potency, µM (titrated, usually from 59.6 µM), hits mostly inhibitors. 0.71% of 290,000 active; note: nearly all actives have a fitted effect of over 55% in size
Target sequence (A8B2U2 whole entry, looked up): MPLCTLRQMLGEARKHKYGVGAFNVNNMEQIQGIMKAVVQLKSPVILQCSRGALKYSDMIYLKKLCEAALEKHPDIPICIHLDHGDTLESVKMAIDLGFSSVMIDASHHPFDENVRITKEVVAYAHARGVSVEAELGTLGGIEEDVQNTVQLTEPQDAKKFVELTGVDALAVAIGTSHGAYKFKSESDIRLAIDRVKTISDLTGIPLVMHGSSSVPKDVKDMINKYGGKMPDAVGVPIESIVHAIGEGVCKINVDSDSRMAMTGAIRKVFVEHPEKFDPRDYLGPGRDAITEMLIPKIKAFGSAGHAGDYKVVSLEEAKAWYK
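Giardia FBPA (40 nM reagent) was preincubated 10 min at RT with compound (up to 57.5 uM final), then substrate plus GAPDH/TPI/NAD/arsenate coupling system with diaphorase/resazurin was added; resorufin fluorescence (525/598 nm) was read after 20 min.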
Pf growth 48h – inhibits P. falciparum growth in the first generation, 48 h; P. falciparum luciferase growth in erythrocytes, 48 h; Potency, µM (highest dose often 28.7 µM), usual class: inhibitors; 5.9% of 310,000 active; AID 504832
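Erythrocytes infected with P. falciparum carrying an integrated firefly luciferase reporter (2% hematocrit, 0.1% parasitemia final) were exposed to compounds in RPMI 1640 with 0.5% Albumax at 37 C, 5% CO2. Growth inhibition was scored as reduced luminescence.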
HCMV inh – human cytomegalovirus inhibition | activity change, negative = inhibition, % at 57.5 µM | HFF cells, HCMV-luciferase reporter, 72 h; stronger effect = lower value | 4.5% of 410,000 active; in the data active = activity change below about -60%; inconclusive = no clear call, values can overlap the other calls; inactive = above about -39%
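Human foreskin fibroblasts infected with luciferase-reporter HCMV at MOI 1 PFU/cell, compounds at two doses. Luciferase measured 72 h post infection; normalized to buffer-only basal and Salinomycin (10uM) controls.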
Pf growth 96h – P. falciparum growth inhibition at 96 hours; P. falciparum luciferase reporter growth, 96 h; Potency, µM (doses to about 28.7 µM), hits mostly inhibitors; 6.9% of 320,000 active; AID 504834
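Two-generation exposure (96 h) targets delayed-death phenotype. Reporter parasites carrying integrated firefly luciferase, in red cells at 2% hematocrit and 0.05% parasitemia final, kept at 37 C, 5% CO2; luminescence loss indicates inhibition.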
Sm TGR inh – S. mansoni TGR enzyme inhibition; purified TGR, DTNB reduction, TNB absorbance 405 nm; Potency, µM (highest dose often 114 µM), usual class: inhibitors; 3% of 360,000 active; AID 485364; note: nearly all actives have a fitted effect of over 60% in size
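TGR 20 nM + NADPH 100 uM (dispensed conc.), cpd preinc 15 min RT; start with NADPH (500 uM addition) then DTNB (15 mM addition). Kinetic TNB absorbance, 405 nm filter. Four-parameter Hill fit across titration.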
Hits are given with their value; [ ] = dose if it differs, or a comment. This is a sample that favours compounds with a hit; in the whole collection about 14% have one here. Unless noted, calls come from the whole dose curve; as a rule, active = well fitted curve in the direction sought with a large enough effect; inconclusive = small, poorly fitted or top-dose-only effect, or another doubt; inactive = no such curve, though single readings can be large; an effect the other way counts as inactive or inconclusive.

Screening Cc1cc(C)c2nc(NC3=NCN(CCN4CCOCC4)CN3)nc(C)c2c1 returned Giardia FBPA inh inactive, Pf growth 48h inconclusive, Pf growth 96h inactive and Sm TGR inh inactive.
Screening Cc1cccc2sc(NC(=O)C3CCN(C(=O)c4ccco4)CC3)nc12 returned Giardia FBPA inh inactive, Pf growth 48h inactive, HCMV inh inactive, Pf growth 96h 15µM and Sm TGR inh inactive.
For NC(=O)C1CCN(C(=O)c2ccc(NS(=O)(=O)c3ccc(Br)s3)cc2)CC1 the results were Pf growth 48h inactive, HCMV inh inactive, Pf growth 96h inactive and Sm TGR inh inactive.
Screening CCCOC(=O)c1c(C)oc2c1cc(NS(=O)(=O)c1ccc(OCC)cc1)c1ccccc12 returned HCMV inh -96.1 and Sm TGR inh inactive.
Screening COc1ccc(N(CC(=O)Nc2ccccc2C(=O)O)S(=O)(=O)c2ccc(C)c([N+](=O)[O-])c2)cc1 returned Giardia FBPA inh inactive, Pf growth 48h inactive, HCMV inh inactive and Pf growth 96h inactive.
`CCc1ccccc1NC(=O)CN(C)Cc1c(O)ccc2ccccc12` gave Giardia FBPA inh inactive, Pf growth 48h inactive, HCMV inh inactive, Pf growth 96h inactive and Sm TGR inh 0.71µM.
`O=C(NCc1ccco1)N[C@H]1CC[C@@]23CCCN2C(=O)CCC[C@H]3C1Cc1ccccc1` (stereo partly drawn) gave HCMV inh inactive.
`c1ccc(-c2nc(-n3ccnc3)nc(-n3ccnc3)n2)cc1` gave Giardia FBPA inh inactive, Pf growth 48h 8.3µM, HCMV inh inconclusive, Pf growth 96h 2.3µM and Sm TGR inh inactive.
`C1=C(c2ccccc2)N2CCN=C2S1` gave Giardia FBPA inh inactive, Pf growth 48h inactive, HCMV inh inactive and Sm TGR inh inactive.
Screening CC[C@H](C)[C@@H](CNC)NC[C@@H](Cc1ccc(O)cc1)NCC(C)(C)C returned Giardia FBPA inh inconclusive, Pf growth 48h inconclusive, HCMV inh inactive, Pf growth 96h 13µM and Sm TGR inh inactive.
`Fc1cccc(F)c1[B-](F)(F)F` gave HCMV inh inactive.
`NC(=O)c1sc2cc(C(F)(F)F)cnc2c1-c1ccccc1` gave Giardia FBPA inh inactive, Pf growth 48h inconclusive, HCMV inh inactive, Pf growth 96h 8.28µM and Sm TGR inh inactive.
`O=C(NCc1nnc(SCC(=O)N2CCCCC2)o1)c1ccc(F)cc1` gave Pf growth 48h inactive, HCMV inh -84.9, Pf growth 96h inactive and Sm TGR inh inactive.
For COc1ccccc1-c1sc2ccccc2c1-c1ccc2c(c1)OCO2 the results were Giardia FBPA inh inactive, Pf growth 48h 4.65µM, HCMV inh inactive, Pf growth 96h 5.22µM and Sm TGR inh inactive.
`CC1(C(=O)O)CCN1C(=O)c1cccc(C(F)(F)F)c1` (stereo not drawn) gave HCMV inh inactive.
For Cc1ccc(-n2ncc(C(=O)Nc3cc(Cl)ccc3Cl)c2C2CCNCC2)cc1 the results were Giardia FBPA inh inactive, Pf growth 48h inconclusive, HCMV inh -87.2, Pf growth 96h inactive and Sm TGR inh inactive.
Screening Cc1cc(F)ccc1S(=O)(=O)N1CCCOC1CNC(=O)C(=O)NC1CCCCC1 (stereo not drawn) returned Pf growth 48h inactive, HCMV inh inactive, Pf growth 96h inactive and Sm TGR inh inactive.
For Cc1cccc(C(C)C)c1NC(=O)c1ccc(COc2ccc3c(C)cc(=O)oc3c2)cc1 the results were Giardia FBPA inh inactive, Pf growth 48h inconclusive, HCMV inh inactive, Pf growth 96h 9.28µM and Sm TGR inh inactive.
Screening COc1ccc(-c2cnc(SCC(=O)Nc3cc(C)on3)n2Cc2ccco2)cc1 returned Giardia FBPA inh inactive, Pf growth 48h inconclusive, HCMV inh inactive and Sm TGR inh inactive.
`O=C(NCc1ccco1)c1ccccc1F` gave Giardia FBPA inh inactive, Pf growth 48h inactive, HCMV inh inactive and Sm TGR inh 45µM.
Screening CCOC(=O)C(C)Sc1nnc2ccc3ccccc3n12 (stereo not drawn) returned HCMV inh -86.0 and Sm TGR inh inactive.
Screening CCCCOCC1CN(CCCC)S(=O)(=O)c2c(cccc2N2CCCCC2)O1 (stereo not drawn) returned HCMV inh inactive.
`CC(NC(=S)NCCCN1CCOCC1)C12CC3CC(CC(C3)C1)C2` (stereo not drawn) gave Giardia FBPA inh inactive, Pf growth 48h inactive, HCMV inh inconclusive, Pf growth 96h inconclusive and Sm TGR inh inactive.
`c1ccc2nc(NN=C3CCCCC3)ccc2c1` gave HCMV inh inactive.
`Cc1ccc(C(C)C)cc1OCC(=O)Nc1nnc(C2CC2)s1` gave HCMV inh -84.
COc1ccccc1CNC(=O)C1CCN(S(=O)(=O)c2cccc3cccnc23)CC1 was read as Giardia FBPA inh inactive, HCMV inh -71, Pf growth 96h inactive and Sm TGR inh inactive.
`COc1cc2nc(N3CCN(C(=O)[C@@H]4COc5ccccc5O4)CC3)nc(N)c2cc1OC` gave Giardia FBPA inh inactive, Pf growth 48h 15µM and Pf growth 96h 13µM.
For COc1ccc(NC(=O)c2c(C)oc3ccc(O)c(CN4CCC(C)CC4)c23)cc1Cl the results were HCMV inh inconclusive and Sm TGR inh inactive.
For CC(C)N1C(=O)C[C@H](S(=O)(=O)c2ccccc2)[C@H]1c1ccccc1 the results were HCMV inh inactive.
`O=C(CC12CC3CC(CC(C3)C1)C2)N/N=C/c1ccc([N+](=O)[O-])o1` gave Giardia FBPA inh inactive, Pf growth 48h 5.22µM, HCMV inh inactive, Pf growth 96h inactive and Sm TGR inh inactive.
`COC(=O)c1cc(NC(=O)c2c(Cl)cnn2C)cc(C(=O)OC)c1` gave Giardia FBPA inh inactive, Pf growth 48h inactive, HCMV inh inactive, Pf growth 96h inactive and Sm TGR inh inactive.
Oc1ccc(C2=CSC3=NCCN23)cc1O was read as Giardia FBPA inh inconclusive, Pf growth 48h 9.3µM, HCMV inh inactive, Pf growth 96h inactive and Sm TGR inh inactive.
COc1ccc(C(C)C)cc1S(=O)(=O)Nc1ccccn1 was read as Giardia FBPA inh inactive, Pf growth 48h inactive, HCMV inh inactive and Sm TGR inh inactive.
Screening CCOC(=O)c1c(NC(=O)COc2ccccc2)sc2c1CC(C)(C)NC2(C)C returned Giardia FBPA inh inactive, Pf growth 48h inconclusive, HCMV inh inactive, Pf growth 96h inactive[5.75 µM] and Sm TGR inh inactive.
